For some of these results: Potency and affinity values are given separately.
What was measured:
Parameters in all cases: scale not given: direction of the effect not stated beside the values
[1] = target: Protein translocase subunit SecA (Escherichia coli (strain K12)) (UniProt P10408); experiment: Assay to Identify E. coli SecA ATPase Inhibitors; type: functional; details: 30 µM
[2] = target: T1, Ubiquitin-activating enzyme e1, putative (Leishmania donovani (strain BPK282A1)) (UniProt E9BSI1); experiment: Leishmania donovani Ubiquitin Activating Enzyme (LdE1); type: functional; details: 30 µM
T1 sequence (whole entry): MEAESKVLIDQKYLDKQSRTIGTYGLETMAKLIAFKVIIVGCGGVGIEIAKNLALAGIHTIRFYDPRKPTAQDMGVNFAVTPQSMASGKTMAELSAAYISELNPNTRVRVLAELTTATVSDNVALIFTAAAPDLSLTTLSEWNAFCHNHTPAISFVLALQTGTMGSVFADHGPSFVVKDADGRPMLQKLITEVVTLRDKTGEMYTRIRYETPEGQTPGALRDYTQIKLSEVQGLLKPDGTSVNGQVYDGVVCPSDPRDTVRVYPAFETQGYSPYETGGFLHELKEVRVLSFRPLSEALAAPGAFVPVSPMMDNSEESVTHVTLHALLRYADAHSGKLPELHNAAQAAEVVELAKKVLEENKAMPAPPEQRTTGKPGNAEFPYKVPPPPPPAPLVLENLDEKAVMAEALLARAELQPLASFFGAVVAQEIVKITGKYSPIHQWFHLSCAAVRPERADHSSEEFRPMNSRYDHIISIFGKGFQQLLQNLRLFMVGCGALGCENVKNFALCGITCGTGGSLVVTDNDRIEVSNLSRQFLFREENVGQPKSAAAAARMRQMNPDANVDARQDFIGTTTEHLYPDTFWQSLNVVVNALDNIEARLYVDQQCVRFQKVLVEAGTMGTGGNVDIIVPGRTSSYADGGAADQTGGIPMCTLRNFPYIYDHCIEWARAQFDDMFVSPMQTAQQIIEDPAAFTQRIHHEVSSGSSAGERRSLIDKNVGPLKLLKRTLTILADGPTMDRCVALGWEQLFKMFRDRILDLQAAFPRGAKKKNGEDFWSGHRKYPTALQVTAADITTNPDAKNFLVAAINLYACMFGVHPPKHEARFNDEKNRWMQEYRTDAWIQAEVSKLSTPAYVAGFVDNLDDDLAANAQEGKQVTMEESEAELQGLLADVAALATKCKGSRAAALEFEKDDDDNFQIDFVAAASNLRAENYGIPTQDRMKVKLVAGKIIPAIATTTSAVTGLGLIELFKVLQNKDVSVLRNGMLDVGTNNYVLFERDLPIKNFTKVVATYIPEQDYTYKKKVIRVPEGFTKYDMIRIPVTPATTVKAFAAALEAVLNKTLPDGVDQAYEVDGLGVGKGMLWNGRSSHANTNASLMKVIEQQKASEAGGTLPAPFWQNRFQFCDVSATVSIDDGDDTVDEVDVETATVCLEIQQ

[3] = target: AMP-activated protein kinase, AMPK (Homo sapiens) (UniProt P54646+O43741+P54619+Q9UGJ0+Q9Y478+Q13131+Q9UGI9); experiment: AMP-dependent Kinase enzyme assay. An in vitro enzyme assay that detects ADP turnover that is directly proportional to AMPK activity. This uses naive AMPK that is activated during the assay with MK-8722; type: functional; details: 30 µM
[4] = target: Sialic acid-binding Ig-like lectin 9 (Homo sapiens) (UniProt Q9Y336); experiment: Hs-Siglec9 ALPHAscreen SOP 20170721; details: 10 µM
Trypanosoma cruzi = experiment: Trypanosoma cruzi phosphomannomutase and mannose-1-phosphate guanylyltransferase assay; type: functional; details: 10 µM
[5] = target: T2, Arginase-2, mitochondrial (Homo sapiens) (UniProt P78540); experiment: in vitro enzyme assay to detect the production of urea directly proportional to the activity of Arginase II; type: functional; details: 33.3 µM; note: in the data most compounds retested in dose-response had high values
T2 sequence (whole entry): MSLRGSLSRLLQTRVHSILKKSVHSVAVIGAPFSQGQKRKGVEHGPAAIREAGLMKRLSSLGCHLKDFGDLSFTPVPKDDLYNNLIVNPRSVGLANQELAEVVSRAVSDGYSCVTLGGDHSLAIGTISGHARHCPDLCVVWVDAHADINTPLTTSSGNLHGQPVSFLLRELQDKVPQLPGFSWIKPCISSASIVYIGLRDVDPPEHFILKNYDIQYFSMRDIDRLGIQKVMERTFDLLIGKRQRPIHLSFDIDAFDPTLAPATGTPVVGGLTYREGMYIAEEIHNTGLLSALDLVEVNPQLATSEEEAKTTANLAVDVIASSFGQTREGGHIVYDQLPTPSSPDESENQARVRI

[6] = target: T3, Proteasome subunit beta (Trypanosoma cruzi) (UniProt O96673); experiment: Trypanosoma cruzi proteasome chymotrypsin-like activity (TcProtChymo) assay.; note: in the data most compounds retested in dose-response had high values; type: functional; details: 9.37 µM
T3 sequence (whole entry): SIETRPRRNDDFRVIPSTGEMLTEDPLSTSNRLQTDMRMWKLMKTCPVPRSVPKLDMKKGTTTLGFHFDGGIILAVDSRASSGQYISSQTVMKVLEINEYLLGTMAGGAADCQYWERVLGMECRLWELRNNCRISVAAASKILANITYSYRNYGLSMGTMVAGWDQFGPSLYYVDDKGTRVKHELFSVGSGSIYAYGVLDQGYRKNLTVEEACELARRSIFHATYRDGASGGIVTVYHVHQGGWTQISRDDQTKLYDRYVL

Homo sapiens = species: Homo sapiens; experiment: To identify inhibition of the IFN signalling (Jak-Stat) pathway via expression of an eGFP reporter gene under the control of an IFN-stimulated response element (ISRE) containing MxA promoter.; type: functional; details: 30 µM
[7] = target: T4, Tyrosyl-tRNA synthetase, putative (Trypanosoma cruzi (strain CL Brener)) (UniProt Q4DSP6); experiment: Trypanosoma cruzi tyrosyl tRNA synthetase (TcYRS) _High Tyrosine SOP; type: functional; details: 30 µM; note: in the data most compounds retested in dose-response had high values
T4 sequence (whole entry): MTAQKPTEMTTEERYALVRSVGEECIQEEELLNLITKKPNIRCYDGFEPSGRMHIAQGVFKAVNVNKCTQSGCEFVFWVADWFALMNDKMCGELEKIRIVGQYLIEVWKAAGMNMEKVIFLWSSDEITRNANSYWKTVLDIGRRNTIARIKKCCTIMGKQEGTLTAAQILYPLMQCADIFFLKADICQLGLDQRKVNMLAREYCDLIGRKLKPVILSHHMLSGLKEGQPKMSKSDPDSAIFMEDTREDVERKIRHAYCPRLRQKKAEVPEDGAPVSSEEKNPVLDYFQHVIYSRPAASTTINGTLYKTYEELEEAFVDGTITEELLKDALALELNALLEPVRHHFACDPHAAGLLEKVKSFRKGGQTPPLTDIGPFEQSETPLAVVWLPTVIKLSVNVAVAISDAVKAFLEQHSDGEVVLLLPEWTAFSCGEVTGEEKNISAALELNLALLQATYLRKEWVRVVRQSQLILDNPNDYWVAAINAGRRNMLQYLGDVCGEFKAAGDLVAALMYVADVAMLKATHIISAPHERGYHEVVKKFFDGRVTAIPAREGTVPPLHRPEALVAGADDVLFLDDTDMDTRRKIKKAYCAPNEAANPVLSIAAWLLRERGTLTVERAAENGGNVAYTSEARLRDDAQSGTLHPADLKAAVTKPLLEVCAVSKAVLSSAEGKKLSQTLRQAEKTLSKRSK

[8] = target: T4, Tyrosyl-tRNA synthetase, putative (Trypanosoma cruzi (strain CL Brener)); experiment: Trypanosoma cruzi tyrosyl tRNA synthetase (TcYRS) SOP; type: functional; details: 30 µM
[9] = target: Chromo domain-containing protein 1 (Saccharomyces cerevisiae (strain ATCC 204508 / S288c) (Baker's yeast)) (UniProt P32657); experiment: ScCHD-1 Enzyme Inhibition Assay; type: functional; details: 30 µM; note: in the data most compounds retested in dose-response had high values
Sequence of Chromo domain-containing protein 1 (Saccharomyces cerevisiae (strain ATCC 204508 / S288c) (Baker's yeast)) (P32657 whole entry, the tested form may be a part): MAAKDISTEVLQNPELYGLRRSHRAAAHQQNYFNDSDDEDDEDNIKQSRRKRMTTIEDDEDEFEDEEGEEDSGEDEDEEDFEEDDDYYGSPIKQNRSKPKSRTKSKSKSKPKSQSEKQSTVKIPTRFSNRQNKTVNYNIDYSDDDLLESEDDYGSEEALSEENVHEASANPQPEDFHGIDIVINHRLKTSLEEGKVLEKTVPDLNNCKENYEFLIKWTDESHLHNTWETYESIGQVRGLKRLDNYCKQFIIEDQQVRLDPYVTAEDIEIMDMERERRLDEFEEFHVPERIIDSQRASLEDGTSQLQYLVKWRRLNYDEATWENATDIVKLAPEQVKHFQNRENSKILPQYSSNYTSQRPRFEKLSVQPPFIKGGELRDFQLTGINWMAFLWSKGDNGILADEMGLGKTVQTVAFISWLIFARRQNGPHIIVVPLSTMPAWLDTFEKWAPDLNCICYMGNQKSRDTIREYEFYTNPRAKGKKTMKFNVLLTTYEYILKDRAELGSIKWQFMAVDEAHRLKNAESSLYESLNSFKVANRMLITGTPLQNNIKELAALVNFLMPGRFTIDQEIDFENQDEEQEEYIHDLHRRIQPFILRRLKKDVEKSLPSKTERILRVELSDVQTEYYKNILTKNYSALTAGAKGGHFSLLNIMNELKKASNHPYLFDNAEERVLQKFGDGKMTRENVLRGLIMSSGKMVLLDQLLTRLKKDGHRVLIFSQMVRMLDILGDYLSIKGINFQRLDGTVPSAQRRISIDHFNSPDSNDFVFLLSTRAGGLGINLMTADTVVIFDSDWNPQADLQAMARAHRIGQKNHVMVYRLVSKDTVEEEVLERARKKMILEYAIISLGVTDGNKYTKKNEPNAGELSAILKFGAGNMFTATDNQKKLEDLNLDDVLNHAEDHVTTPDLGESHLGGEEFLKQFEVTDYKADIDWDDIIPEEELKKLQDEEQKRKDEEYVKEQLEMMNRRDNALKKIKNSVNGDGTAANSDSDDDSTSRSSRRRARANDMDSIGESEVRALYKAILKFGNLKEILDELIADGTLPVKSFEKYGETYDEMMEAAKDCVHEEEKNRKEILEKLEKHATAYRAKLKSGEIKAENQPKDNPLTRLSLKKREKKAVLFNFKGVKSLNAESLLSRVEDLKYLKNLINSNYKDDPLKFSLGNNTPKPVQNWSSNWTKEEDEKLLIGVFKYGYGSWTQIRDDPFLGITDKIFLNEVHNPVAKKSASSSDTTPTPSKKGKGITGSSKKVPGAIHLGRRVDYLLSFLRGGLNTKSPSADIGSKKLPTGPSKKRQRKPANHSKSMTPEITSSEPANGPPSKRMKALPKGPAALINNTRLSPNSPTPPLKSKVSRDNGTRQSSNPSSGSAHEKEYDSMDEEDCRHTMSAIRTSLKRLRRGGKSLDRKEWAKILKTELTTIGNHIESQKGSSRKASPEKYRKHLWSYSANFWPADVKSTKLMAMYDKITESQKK

Sequence of Protein translocase subunit SecA (Escherichia coli (strain K12)) (P10408 whole entry): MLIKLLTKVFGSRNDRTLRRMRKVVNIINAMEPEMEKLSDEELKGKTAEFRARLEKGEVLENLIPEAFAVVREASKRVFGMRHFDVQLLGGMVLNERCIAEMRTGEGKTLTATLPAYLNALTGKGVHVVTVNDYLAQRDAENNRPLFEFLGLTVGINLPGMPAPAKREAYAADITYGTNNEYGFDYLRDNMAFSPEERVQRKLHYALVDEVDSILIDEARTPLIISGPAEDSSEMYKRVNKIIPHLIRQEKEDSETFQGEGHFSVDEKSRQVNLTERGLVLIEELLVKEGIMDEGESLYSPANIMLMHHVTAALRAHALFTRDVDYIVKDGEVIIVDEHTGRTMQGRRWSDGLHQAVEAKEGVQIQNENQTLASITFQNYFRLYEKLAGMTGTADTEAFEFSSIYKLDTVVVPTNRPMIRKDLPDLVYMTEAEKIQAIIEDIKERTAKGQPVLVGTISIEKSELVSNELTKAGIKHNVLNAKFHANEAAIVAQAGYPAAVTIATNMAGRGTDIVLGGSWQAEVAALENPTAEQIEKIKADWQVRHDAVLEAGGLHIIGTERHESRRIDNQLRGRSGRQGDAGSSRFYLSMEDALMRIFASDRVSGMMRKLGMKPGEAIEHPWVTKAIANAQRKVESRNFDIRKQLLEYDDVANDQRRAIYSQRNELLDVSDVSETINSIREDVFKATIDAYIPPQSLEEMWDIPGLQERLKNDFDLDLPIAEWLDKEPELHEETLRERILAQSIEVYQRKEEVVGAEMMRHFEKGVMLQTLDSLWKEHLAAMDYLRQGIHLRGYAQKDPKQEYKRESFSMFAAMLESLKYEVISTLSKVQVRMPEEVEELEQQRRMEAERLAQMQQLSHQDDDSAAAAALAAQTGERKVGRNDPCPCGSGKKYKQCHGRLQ
Sequence of Sialic acid-binding Ig-like lectin 9 (Homo sapiens) (Q9Y336 whole entry): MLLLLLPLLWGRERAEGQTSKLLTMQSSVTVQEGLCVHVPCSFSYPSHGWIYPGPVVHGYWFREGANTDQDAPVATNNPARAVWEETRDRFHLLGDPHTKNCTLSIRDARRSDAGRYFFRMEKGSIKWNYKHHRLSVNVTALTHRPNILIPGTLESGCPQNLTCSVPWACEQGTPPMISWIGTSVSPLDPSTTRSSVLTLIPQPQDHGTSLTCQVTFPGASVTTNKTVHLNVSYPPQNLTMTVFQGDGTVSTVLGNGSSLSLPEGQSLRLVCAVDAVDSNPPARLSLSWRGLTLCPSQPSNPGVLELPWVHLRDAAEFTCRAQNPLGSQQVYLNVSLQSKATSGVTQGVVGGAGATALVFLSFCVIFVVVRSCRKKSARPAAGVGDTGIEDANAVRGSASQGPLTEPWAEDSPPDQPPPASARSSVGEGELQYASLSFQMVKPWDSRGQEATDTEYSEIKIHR

Row | Structure (SMILES) | Percent Effect [1] [%] | Percent Effect [2] [%] | Percent Effect [3] [%] | Percent Effect [4] [%] | Percent Effect (Trypanosoma cruzi) [%] | Percent Effect [5] [%] | Percent Effect [6] [%] | Percent Effect (Homo sapiens) [%] | Percent Effect [7] [%] | Percent Effect [8] [%] | Percent Effect [9] [%]
1 | Cc1ccc(CC2CCCN2CC(=O)NCc2cccnc2)cc1 (configuration not stated) | -4.01 | 2.63 | 5.21 | 3.98 | 1.66 | -5.92 | 14.1 | -8.66 | 4.25 | 13 | -4.98
2 | COc1ccc(-c2nnc(SC(C)C(=O)NC3CC3)[nH]2)c(OC)c1 (configuration not stated) | -8.04 | 15.8 | 1.94 | -2.88 | 2.63 | -2.37 | 13.3 | 71.7 | 6.38 | 18.2 | -7.11
3 | C[S+]([O-])c1nncn1CC(=O)c1ccc2c(c1)CCO2 (configuration not stated) | -5.7 | 8.11 | -3.44 | 36.4 | 3.23 | 26.6 | 12.4 | -10.5 | 3.23 | 16.1 | -9.11
4 | CCOc1ncccc1C(=O)N1CCCCC1c1nccs1 (configuration not stated) | -4.08 | 2.7 | -17.5 | 15.7 | 2.55 | -7.62 | -2.7 | 10.1 | 4.43 | 11.1 | -9.25
5 | Cc1nc(-c2ccco2)ccc1C(=O)N1CCCC1Cn1cccn1 (configuration not stated) | -2.79 | 1.27 | 3.11 | 2.49 | -0.513 | 3.66 | 13.4 | 7.74 | 4.17 | 0 | -8.65
6 | Cc1nc(CN2CCCC2c2nc(C(C)C)no2)cs1 (configuration not stated) | -3.44 | 18.1 | -18.2 | 15.3 | 3.79 | 5.3 | 9.47 | -11.9 | 5.26 | 12.8 | -5.13
7 | CSCC(CCO)NC(=O)Nc1cc(Br)ccc1C (configuration not stated) | 0.198 | 5.48 | 11.7 | 4.67 | 2.35 | 4.09 | 15.6 | -12 | 1.07 | 5 | 106
8 | CC(=O)N1CCC(c2nccnc2Oc2ccccc2)CC1 | -6.13 | 4.05 | 4.17 | -0.964 | -6.32 | -3.02 | 4.06 | 13.5 | 2.15 | 1.3 | 11.4
9 | CC(C)c1nnc2ccc(N3CCC(C(N)=O)CC3)nn12 | -7.89 | 1.33 | 11.2 | 0.782 | -4.52 | -8.63 | 3.14 | -2.58 | -1.06 | 0 | -7.68
10 | O=C(COCc1ccccc1Cl)N1CCCC(n2cccn2)C1 (configuration not stated) | -4.85 | 18.2 | 6.5 | -7.66 | -1.08 | 4 | 20.4 | 20.2 | 2.86 | 11.8 | -9.25
11 | Cn1cc(C[C@H]2[C@@H](O)CCN2C(=O)C2CC=CC2)cn1 | -1.02 | 7.79 | 8.48 | -3.96 | 0.69 | 12.3 | 17.8 | 26.4 | 1.06 | 14.1 | -9.76
12 | Cc1cc(CN2CCCC2c2noc(C3CC3)n2)c2ccccc2n1 (configuration not stated) | 1.53 | -16.2 | -1.25 | 5.64 | -1.39 | 9.8 | -4.49 | 94.8 | 11.9 | 3.66 | 12.8
13 | Cc1ccc(C)c(C(NC(=O)C(C)(C)C)c2cccnc2)c1 (configuration not stated) | -1.95 | 13 | 3.34 | -1.13 | 4.63 | -0.645 | 14.3 | 21.8 | 4.23 | 6.41 | -10.2
14 | Cc1ccc(CC(=O)N2CCCC(c3cc(C)[nH]n3)C2)cn1 (configuration not stated) | -4.35 | 13.5 | -1.96 | 17.6 | 5.66 | -4.25 | 3.77 | 12.1 | 3.96 | 15.8 | -0.933
15 | NC(=O)c1ccc(N2CCCCC2)c(NC(=O)c2cncc(Br)c2)c1 | -3.53 | 5.2 | 10.4 | 12.7 | 2.06 | -78.6 | 12.5 | 35.7 | 3.23 | 11.1 | -2.92
16 | CCNC(=O)N1CCC2(C1)c1ccccc1S(=O)(=O)N2CCC(C)C (configuration not stated) | -3.49 | 5.33 | 5.91 | -1.77 | 5.99 | -52.5 | 5.3 | -14.8 | 1.04 | 0 | -0.42
17 | CC(=O)N1CCN(c2cc(-c3ccccc3)nc3c(C)c(C)nn23)CC1 | -6.15 | -11 | -6.13 | 6.66 | 4.96 | 2.4 | 16.2 | 4.69 | 7.29 | 8.64 | -7.72

— ChEMBL document CHEMBL3988442, “University of Dundee, Small-Polar-MMV Screening Library” (2021)
